From publication PMC7862700, “An all-to-all approach to the identification of sequence-specific readers for epigenetic DNA modifications on cytosine”

How the values were obtained:
Assay in all cases: DAPPL (digital affinity profiling via proximity ligation, sequencing); 10 mM Tris-HCl pH 7.5, 50 mM NaCl, 1 mM DTT, 4% glycerol, room temperature, 30 min; GST-TFs on glutathione beads, 16-mer random dsDNA library, 0.1% formaldehyde crosslink after washing; high values mean tight binding
FEV = target: T1, FEV (Homo sapiens, UniProt Q99581 1-238); settings: protein: recombinant; tags: N-terminal GST; dsDNA, one strand shown
T1 sequence: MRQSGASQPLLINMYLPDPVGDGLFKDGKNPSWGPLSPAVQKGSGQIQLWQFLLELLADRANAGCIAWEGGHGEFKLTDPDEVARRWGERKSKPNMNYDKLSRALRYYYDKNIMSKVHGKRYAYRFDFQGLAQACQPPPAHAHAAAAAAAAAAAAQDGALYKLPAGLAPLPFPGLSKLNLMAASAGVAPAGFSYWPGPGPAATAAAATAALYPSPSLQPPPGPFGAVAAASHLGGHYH
In short: (§1)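 GST fusions of human transcription factors were expressed in yeast and captured with glutathione beads. Once given DNA barcodes and pooled alongside a tag-only sample, they were incubated for 30 min at room temperature with 200 nmole of a random double-stranded 16-mer DNA library in Tris/NaCl/DTT/glycerol buffer, then washed, crosslinked (0.1% formaldehyde), proximity-ligated, PCR-amplified and sequenced on an Illumina NextSeq500. The binding signal of each hexamer is its read frequency for a factor divided by its frequency for the tag-only sample.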

ETV5 = ETV5 (Homo sapiens, UniProt P41161 1-510); settings: protein: recombinant; tags: N-terminal GST; dsDNA, one strand shown
In short: as §1

HSF1 = HSF1 (Homo sapiens, UniProt Q00613 1-529); settings: protein: recombinant; tags: N-terminal GST; chain copies: 3; dsDNA, one strand shown
In short: as §1

SPIC = target: T2, SPIC (Homo sapiens, UniProt Q8N5J4 1-248); settings: protein: recombinant; tags: N-terminal GST; dsDNA, one strand shown
T2 sequence: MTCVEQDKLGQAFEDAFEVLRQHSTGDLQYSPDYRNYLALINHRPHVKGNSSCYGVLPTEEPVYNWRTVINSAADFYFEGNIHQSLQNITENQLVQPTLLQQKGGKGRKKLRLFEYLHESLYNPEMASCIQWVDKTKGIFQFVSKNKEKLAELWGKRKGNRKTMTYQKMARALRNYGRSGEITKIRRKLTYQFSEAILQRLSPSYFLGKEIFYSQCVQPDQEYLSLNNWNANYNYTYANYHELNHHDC
In short: as §1

ELF4 = ELF4 (Homo sapiens, UniProt Q99607 1-663); settings: protein: recombinant; tags: N-terminal GST; dsDNA, one strand shown
In short: as §1

ELK4 = target: T3, ELK4 (Homo sapiens, UniProt P28324-2 1-405); settings: protein: recombinant; tags: N-terminal GST; dsDNA, one strand shown
T3 sequence: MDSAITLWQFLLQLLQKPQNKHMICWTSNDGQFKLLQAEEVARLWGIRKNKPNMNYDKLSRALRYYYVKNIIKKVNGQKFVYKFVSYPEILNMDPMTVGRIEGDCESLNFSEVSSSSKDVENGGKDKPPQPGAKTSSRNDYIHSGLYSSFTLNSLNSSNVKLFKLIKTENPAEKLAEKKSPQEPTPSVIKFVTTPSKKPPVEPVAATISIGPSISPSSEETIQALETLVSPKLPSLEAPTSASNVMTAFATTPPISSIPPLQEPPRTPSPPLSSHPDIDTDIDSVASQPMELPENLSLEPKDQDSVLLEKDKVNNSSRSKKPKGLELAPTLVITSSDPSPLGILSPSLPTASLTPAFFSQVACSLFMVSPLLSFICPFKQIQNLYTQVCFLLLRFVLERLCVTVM
In short: as §1

ETV2 = target: T4, ETV2 (Homo sapiens, UniProt O00321 1-342); settings: protein: recombinant; tags: N-terminal GST; dsDNA, one strand shown
T4 sequence: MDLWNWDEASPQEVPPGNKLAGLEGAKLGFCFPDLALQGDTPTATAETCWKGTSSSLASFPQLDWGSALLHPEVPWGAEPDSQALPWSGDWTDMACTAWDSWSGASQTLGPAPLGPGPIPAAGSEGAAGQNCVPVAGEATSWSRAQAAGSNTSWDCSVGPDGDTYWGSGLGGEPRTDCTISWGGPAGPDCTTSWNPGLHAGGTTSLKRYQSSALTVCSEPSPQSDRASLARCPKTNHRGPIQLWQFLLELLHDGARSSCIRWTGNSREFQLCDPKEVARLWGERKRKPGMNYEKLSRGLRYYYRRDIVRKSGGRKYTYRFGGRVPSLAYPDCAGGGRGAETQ
In short: as §1

ELF3 = target: T5, ELF3 (Homo sapiens, UniProt P78545 1-371); settings: protein: recombinant; tags: N-terminal GST; dsDNA, one strand shown
T5 sequence: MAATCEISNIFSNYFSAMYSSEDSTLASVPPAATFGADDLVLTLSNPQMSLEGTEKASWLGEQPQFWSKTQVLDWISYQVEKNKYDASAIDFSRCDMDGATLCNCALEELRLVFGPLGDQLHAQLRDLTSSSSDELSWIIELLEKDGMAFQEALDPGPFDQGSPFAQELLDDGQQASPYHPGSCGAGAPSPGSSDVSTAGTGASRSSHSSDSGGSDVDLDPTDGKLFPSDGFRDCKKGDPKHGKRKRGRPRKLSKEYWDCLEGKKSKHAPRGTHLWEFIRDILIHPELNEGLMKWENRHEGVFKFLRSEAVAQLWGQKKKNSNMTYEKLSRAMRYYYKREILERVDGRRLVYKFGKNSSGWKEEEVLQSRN
In short: as §1

CRX = CRX (Homo sapiens, UniProt O43186 1-299); settings: protein: recombinant; tags: N-terminal GST; dsDNA, one strand shown
In short: as §1

ETV1 = ETV1 (Homo sapiens, UniProt P50549 1-477); settings: protein: recombinant; tags: N-terminal GST; dsDNA, one strand shown
In short: as §1

ETV1, sequence (P50549 whole entry): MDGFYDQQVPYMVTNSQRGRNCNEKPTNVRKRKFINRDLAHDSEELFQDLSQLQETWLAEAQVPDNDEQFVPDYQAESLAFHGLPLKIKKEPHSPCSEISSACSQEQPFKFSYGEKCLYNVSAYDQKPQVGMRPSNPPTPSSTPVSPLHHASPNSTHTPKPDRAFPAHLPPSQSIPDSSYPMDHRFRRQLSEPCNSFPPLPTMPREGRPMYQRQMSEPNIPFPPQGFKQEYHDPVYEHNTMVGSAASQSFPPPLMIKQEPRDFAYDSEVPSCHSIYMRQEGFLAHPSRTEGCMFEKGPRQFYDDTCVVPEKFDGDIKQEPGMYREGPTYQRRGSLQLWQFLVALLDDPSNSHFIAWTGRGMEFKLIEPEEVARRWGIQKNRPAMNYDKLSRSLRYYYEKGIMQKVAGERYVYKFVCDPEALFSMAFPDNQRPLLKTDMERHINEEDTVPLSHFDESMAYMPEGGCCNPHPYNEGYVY
CRX, sequence (O43186 whole entry): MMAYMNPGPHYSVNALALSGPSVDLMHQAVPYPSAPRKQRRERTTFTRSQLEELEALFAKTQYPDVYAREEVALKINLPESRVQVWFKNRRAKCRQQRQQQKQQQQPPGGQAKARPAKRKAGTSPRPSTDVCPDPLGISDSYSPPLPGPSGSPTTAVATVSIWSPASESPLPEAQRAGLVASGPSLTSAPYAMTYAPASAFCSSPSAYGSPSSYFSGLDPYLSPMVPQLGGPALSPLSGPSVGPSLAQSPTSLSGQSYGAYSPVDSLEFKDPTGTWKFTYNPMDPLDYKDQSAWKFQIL
HSF1, sequence (Q00613 whole entry): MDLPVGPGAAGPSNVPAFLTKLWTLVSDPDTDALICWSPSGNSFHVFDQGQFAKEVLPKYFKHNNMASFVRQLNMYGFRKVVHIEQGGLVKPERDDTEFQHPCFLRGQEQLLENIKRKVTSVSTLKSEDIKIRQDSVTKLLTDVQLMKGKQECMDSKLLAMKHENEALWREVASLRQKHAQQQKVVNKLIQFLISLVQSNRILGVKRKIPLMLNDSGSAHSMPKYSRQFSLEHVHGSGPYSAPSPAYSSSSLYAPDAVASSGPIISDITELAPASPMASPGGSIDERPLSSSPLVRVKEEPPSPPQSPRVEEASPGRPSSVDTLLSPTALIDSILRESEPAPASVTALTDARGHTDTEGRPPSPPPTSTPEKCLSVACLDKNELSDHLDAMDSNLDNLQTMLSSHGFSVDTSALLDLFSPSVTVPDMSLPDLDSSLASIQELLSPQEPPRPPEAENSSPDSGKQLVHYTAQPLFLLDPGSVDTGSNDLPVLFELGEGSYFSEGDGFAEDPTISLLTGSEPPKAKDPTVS
ETV5, sequence (P41161 whole entry): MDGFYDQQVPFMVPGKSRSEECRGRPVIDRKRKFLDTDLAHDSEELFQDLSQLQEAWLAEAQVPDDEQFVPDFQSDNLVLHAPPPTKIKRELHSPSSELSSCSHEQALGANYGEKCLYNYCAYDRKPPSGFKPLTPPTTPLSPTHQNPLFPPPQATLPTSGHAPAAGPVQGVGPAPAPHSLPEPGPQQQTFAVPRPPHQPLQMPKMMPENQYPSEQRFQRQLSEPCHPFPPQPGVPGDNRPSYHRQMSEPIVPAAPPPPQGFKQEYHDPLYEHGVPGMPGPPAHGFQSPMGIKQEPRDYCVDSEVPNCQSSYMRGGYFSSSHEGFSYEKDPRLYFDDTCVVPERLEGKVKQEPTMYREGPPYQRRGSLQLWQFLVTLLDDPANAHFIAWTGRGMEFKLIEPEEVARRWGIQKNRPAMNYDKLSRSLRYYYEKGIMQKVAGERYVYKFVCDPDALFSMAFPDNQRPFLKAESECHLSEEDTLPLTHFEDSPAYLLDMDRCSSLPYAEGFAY
ELF4, sequence (Q99607 whole entry): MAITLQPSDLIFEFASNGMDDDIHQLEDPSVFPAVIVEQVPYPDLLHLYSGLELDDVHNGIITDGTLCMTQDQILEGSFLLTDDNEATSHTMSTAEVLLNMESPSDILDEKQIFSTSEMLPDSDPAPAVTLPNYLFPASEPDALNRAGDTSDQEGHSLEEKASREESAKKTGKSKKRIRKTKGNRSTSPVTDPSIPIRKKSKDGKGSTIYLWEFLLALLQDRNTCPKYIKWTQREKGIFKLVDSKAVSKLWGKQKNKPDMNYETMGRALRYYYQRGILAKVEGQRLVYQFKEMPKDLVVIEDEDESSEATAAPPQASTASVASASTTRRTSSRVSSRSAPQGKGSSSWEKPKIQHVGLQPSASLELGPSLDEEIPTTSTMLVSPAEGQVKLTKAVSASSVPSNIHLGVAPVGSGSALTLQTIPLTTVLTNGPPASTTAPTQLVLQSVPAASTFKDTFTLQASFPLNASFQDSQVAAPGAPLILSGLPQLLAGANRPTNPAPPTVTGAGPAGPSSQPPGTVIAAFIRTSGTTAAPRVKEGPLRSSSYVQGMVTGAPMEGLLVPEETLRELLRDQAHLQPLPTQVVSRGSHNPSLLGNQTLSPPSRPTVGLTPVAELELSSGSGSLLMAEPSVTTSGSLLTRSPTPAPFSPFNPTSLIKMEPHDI

## TCTCGC
FEV
  binding signal: 1.64 fold enrichment (6-mer frequency, TF over GST control)
ETV5
  binding signal: 1.6 fold enrichment (6-mer frequency, TF over GST control)
HSF1
  binding signal: 2.5 fold enrichment (6-mer frequency, TF over GST control)
SPIC
  binding signal: 1.4 fold enrichment (6-mer frequency, TF over GST control)
ELF4
  binding signal: 1.75 fold enrichment (6-mer frequency, TF over GST control)
ELK4
  binding signal: 1.76 fold enrichment (6-mer frequency, TF over GST control)
ETV2
  binding signal: 1.96 fold enrichment (6-mer frequency, TF over GST control)
ELF3
  binding signal: 1.88 fold enrichment (6-mer frequency, TF over GST control)
CRX
  binding signal: 1.84 fold enrichment (6-mer frequency, TF over GST control)
ETV1
  binding signal: 1.75 fold enrichment (6-mer frequency, TF over GST control)
